Data from PubChem BioAssay AID463173 (ICCB-Longwood Screening Facility, Harvard Medical School, 2010).
In all, about 52,000 compounds went through this assay and about 4,300 (8.3%) were called active. Shown is part of a subset that was picked to be rich in actives. Values without a mark were called inactive. Rule as the data show it: active = survival mostly below about 52% (no sharp cut-off); inactive = mostly above about 56%.

System: DeltatarO mutant
Assay: S. aureus survival, RN4220 and DeltatarO strains – OD600, teichoic acid synthesis inhibitors, primary screen (AID 463173)
Details: S. aureus RN4220 wild type/DeltatarO growth, OD600, 18 h, stronger effect = lower value, screened at 18.75 µg/mL (by protocol)

| Structure (SMILES) | survival |
| --- | --- |
| Cc1ccc(N(C)C(=O)CC(C)S(=O)(=O)c2ccc3c(c2)NC(=O)CO3)cc1 (stereo unspecified) | 120% |
| CC(C)N(C(=O)Cn1cc(S(=O)(=O)Cc2ccc(C(F)(F)F)cc2)c2ccccc21)C(C)C | 54% |
| CC1CCCN(C(=O)c2cc3c(=O)n(C)c4ccccc4c3s2)C1 (stereo unspecified) | 138% |
| Cc1cccc(C)c1-n1ncc(C(=O)N2CCN(c3ncccn3)CC2)c1C1CCN(C(=O)OC(C)(C)C)CC1 | 95% |
| CCN1CCN(c2cc(C)c3cc(NC(=O)/C=C/c4ccc(OCCC(C)C)cc4)ccc3n2)CC1 | 112% |
| Cc1nc(NC2CCN(Cc3nnnn3Cc3ccc4c(c3)OCO4)CC2)[nH]c(=O)c1C | 94% |
| CCOc1ccc2nc(SCC(=O)N(C)C3CCCCC3)c(C#N)cc2c1 | 89% |
| CCOc1ccc(NC(=O)CCc2c(C)nc3cc(-c4ccc(Cl)cc4)nn3c2C)cc1 | 35% (active) |
| COc1ccc(C2CC(=O)c3cc(-c4nc(-c5ccc(Cl)cc5)c(C)s4)c(=O)[nH]c3C2)cc1 (stereo unspecified) | 70% (active) |
| CCc1ccccc1Nc1ncnc2c1nc1n2CCCC1 | 94% |
| CC(C)(C)C(=O)Nc1ccc2nc(SCCOc3ccccc3Cl)sc2c1 | 89% |
| N#Cc1cc2c(ccc3ccccc32)oc1=O | 71% |
| CCCc1ccc(-c2ccc(C(=O)Oc3ccc(Br)cc3)cc2)nc1 | 136% |
| CCOc1ccc(C(=O)O)o1 | 94% |
| c1ccc2c(c1)[nH]c1nc(NN=C3CCC(=NNc4nnc5c(n4)[nH]c4ccccc45)CC3)nnc12 | 93% |
| CCN1CCN(c2ncnc3c2cnn3-c2ccc(C)cc2)CC1 | 101% |
| CCc1cccc(NC(=O)CCC(=O)N2CCSc3ccccc32)c1 | 57% |
| O=c1cc(-c2ccccc2)nc(SCc2nc(-c3ccc(Cl)cc3)no2)[nH]1 | 69% |
| Cc1cc(C)cc(OCC(=O)N(Cc2ccco2)Cc2ccccc2Cl)c1 | 73% |
| CC(=O)Nn1c(C)nc2ccccc2c1=O | 75% |
| Cc1ccc(N2CCN(S(=O)(=O)c3nnc(NC(=O)c4ccc(C(C)C)cc4)s3)CC2)cc1 | 42% (active) |
| Cc1ccc(NS(=O)(=O)c2ccc3[nH]c4c(c3c2)CCCCCC4)cc1 | 84% |
| Cc1ccccc1-c1noc(-c2cc3ccccc3oc2=O)n1 | 85% |

| Structure (SMILES) | survival |
| --- | --- |
| CCOc1cc2c(cc1OCC)C(CC(=O)O)N(C(=O)Nc1ccc(Br)c(C)c1)CC2 (stereo unspecified) | 81% |
| Cc1ccc(CSc2oc(-c3ccco3)nc2S(=O)(=O)c2ccc(Cl)cc2)cc1 | 63% |
| CN1C(=O)/C(=C2/SC(=S)N(c3cccc(O)c3)C2=O)c2ccccc21 | 54% |
| COCCN(C(=O)c1ccccc1)c1nnc(-c2ccncc2)s1 | 94% |
| CCC(C)Cn1c(COc2ccc(OC)cc2)nc2ccccc21 (stereo unspecified) | -1% (active) |
| CCOC(=O)Cc1ccc(NC(=O)N2CCC(CN3CCCCCC3)CC2)cc1 | 80% |
| Clc1ccccc1CNc1nc2ccccc2c2nc(-c3ccccc3)nn12 | 108% |
| CN(C)c1ccc(CNC(=O)CCn2c(=O)c3cccn3c3ccc(F)cc32)cc1 | 57% |
| CCOC(=O)C1(C)C=C(Nc2ccc(C)cc2)C(=O)N1c1ccccc1 (stereo unspecified) | 50% |
| O=C(Cc1ccc(F)cc1)Nc1nnc2n1CCS2 | 52% (active) |
| COC(=O)c1ccc(NC(=O)C(=O)NCCc2sc3nc(-c4ccc(OC)cc4)nn3c2C)cc1 | 83% |
| Cc1ccc(NC(=O)CCCn2c(=O)c3cccn3c3ccccc32)cc1Cl | 68% |
| Cc1ccccc1CSc1nnc2[nH]c(=O)cc(C)n12 | 84% |
| COc1ccc(C2(C(=O)N3CCCC3)CCCC2)cc1OC | 89% |
| COc1cc(CN(C(=O)COc2ccccc2Cl)c2ccccn2)cc(OC)c1OC | 72% |
| COc1ccc(CC(=O)Nc2cc(-c3nc4cccnc4s3)ccc2C)cc1 | 41% (active) |
| Cc1ccc(C)c(CN2C(=O)c3ccccc3Sc3ccc(C(=O)NCc4ccco4)cc32)c1 | 17% (active) |
| CCc1cc2c(cc3c(=O)n(CC(=O)NC4CCC(C)CC4)nc(CC)n32)s1 (stereo unspecified) | 115% |
| CCOc1ccc(-c2ncnn2-c2sc3c(c2C#N)CCCCC3)cc1 | 5% (active) |
| CCOc1ccc(C2CC(c3c(O)n(C4CCCCC4)c(=O)[nH]c3=O)=Nc3ccccc3S2)cc1 (stereo unspecified) | 47% |
| Cc1cccc(NC(=O)CSc2nc(=O)n(Cc3ccccn3)c3c2CCC3)c1C | 85% |
| CC1CCc2nc3ncn(Cc4ccccc4F)c(=O)c3cc2C1 (stereo unspecified) | 66% |
| COc1cc(CN(C(=O)c2cccc(Cl)c2)c2ccccn2)cc(OC)c1OC | 82% |
